This is a sample that favours compounds with a hit; in the whole collection about 1.3% have one here.
ALOX12 inh – inhibitors of human 12S-lipoxygenase ALOX12; P18054; purified 12hLO, xylenol orange hydroperoxide absorbance; Potency, µM (doses to about 108 µM), without a hit: at the highest dose activity change, negative = inhibition, actives largely listed as inhibitors; 580,000 tested, 1.1% active; AID 1671190; also: % is scaled to controls: 0 for no effect and ±100 for the full control effect
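Purified human 12hLO (150 nM final) in 25 mM Hepes, 0.01% Triton X-100, pH 7.0 was preincubated 15 min at room temperature with compound. Then 40 uM arachidonic acid was added, 30 min. Hydroperoxide was read by Fe-XO absorbance ratio 573/405 nm.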
USP1 inh – inhibitors of human USP1/UAF1 deubiquitinase | O94782 | recombinant USP1/UAF1, Ub-Rhodamine cleavage fluorescence | Potency, µM (highest dose often 57.1 µM), for the others: at the highest dose activity change, negative = inhibition, most hits filed as inhibitors | 390,000 tested, 0.23% active | AID 743255; also: % is scaled to controls: 0 for no effect and ±100 for the full control effect; nearly all actives have a fitted effect of over 60% in size
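1 nM enzyme complex + cpd, 15 min RT; start with Ub-Rho 150nM final; kinetic fluorescence ex 480/em 540, 6 reads q60 s. Buffer 50mM HEPES pH 7.8, 0.5mM EDTA, 0.1 mg/ml BSA, 1mM TCEP, 0.01% Tween-20.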
EPAC2 agonist – activates human EPAC2 exchange factor; Q8WZA2; EPAC2 activation, biochemical qHTS; response scale: 100% = 6.5 mM cAMP response; Potency, µM (top dose mostly 154 µM), inactives show at the highest dose activation, actives largely listed as activators; 360,000 tested, 0.079% active; AID 720711; also: nearly all actives have a fitted effect of over 50% in size
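Nucleotide exchange monitored as fluorescence drop when BODIPY-GDP leaves Rap1B. Reaction: 100 nM EPAC2, 250 nM RAP1B-BODIPY-GDP, 50 uM GDP, room temperature, kinetic read over 30 min. Activity expressed relative to 6.5 mM cAMP.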
EPAC1 antagonist – antagonists of human EPAC1 | AID 720709 | O95398 | 360,000 tested, 0.14% active | EPAC1 GEF assay, Rap1b-BODIPY-GDP exchange fluorescence | Potency, µM (series often up to 115 µM), without a hit: at the top dose activity change, negative = inhibition, hits mostly inhibitors;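 also: plate controls were vehicle for no effect and positive control for full effect; nearly all actives have a fitted effect of over 50% in size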
EPAC1 ag – activates human EPAC1 exchange factor | EPAC1 agonist qHTS, biochemical assay; response scale: 100% = response to 6.5 mM cAMP | Potency, µM (doses to about 154 µM), for the others: top-dose activation, most hits filed as activators | O95398 | 360,000 tested, 0.073% active; also: nearly all actives have a fitted effect of over 60% in size
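EPAC1 100 nM, Rap1B–BODIPY-GDP 250 nM, unlabeled GDP 50 uM; compound titration; 5 min RT; kinetic read ex480/em540 at 5-min intervals ×30 min; data normalized to 6.5 mM cAMP agonist control.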
EPAC2 antagonist – blocks human EPAC2 exchange factor; AID 720708; EPAC2 GEF exchange of Rap1B-BODIPY-GDP, fluorescence; Potency, µM (highest dose often 114 µM), for the others: at the highest dose activity, negative = inhibition, hits mostly inhibitors; 360,000 tested, 0.18% active; Q8WZA2; also: % is scaled to controls: 0 for no effect and ±100 for the full control effect; nearly all actives have a fitted effect of over 45% in size
* hit, by the source's call; u = inconclusive; x = no result shown; [ ] = remark or other dose. Calls follow the shape of the dose curve; as a rule, active = well fitted curve in the direction sought with a large enough effect; inconclusive = small, poorly fitted or top-dose-only effect, or another doubt; inactive = no such curve, though single readings can be large; an effect the other way counts as inactive or inconclusive. Potency is read from the fitted curve at half-maximal effect.

SMILES | ALOX12 inh | USP1 inh | EPAC2 agonist | EPAC1 antagonist | EPAC1 ag | EPAC2 antagonist
Cc1cc(C)c(Nc2cc(S(=O)(=O)O)c(N)c3c2C(=O)c2ccccc2C3=O)c(C)c1 | u | u | -4% | 50µM* | -21% | u
CC(C)C(=O)N1CCN(S(=O)(=O)c2ccc3ccccc3c2)CC1 | -3% | -15% | 3% | 9% | -6% | 13%
COc1cccc(NC(=O)NC[C@H]2O[C@@H](CO)[C@@H](O)[C@H]2N2CCN(c3ccccc3OC)CC2)c1 | 18µM* | x | x | x | x | x
Cc1cccc(C(=O)NC(=S)NNC(=O)Cc2ccccc2)c1 | 45µM* | -16% | 9% | -13% | -9% | 6%
O=C(NC(=S)Nc1ccc2c(c1)OCCO2)c1cccc(Br)c1 | 28µM* | -17% | 6% | 4% | 9% | -1%
CCn1c(C)c(CCC(=O)NCC2CCCO2)c(=O)n2nc(-c3ccccc3OC)cc12 (centres undefined) | 3% | x | x | x | x | x
OCCN=c1cc(-c2ccccc2)oc2ccc(Cl)cc12 | x | 3% | 6% | 2% | 6% | -7%
CC(/C=C1\SC(=S)N(c2ccc(C(=O)O)cc2)C1=O)=C\c1ccccc1 | 35µM* | -24% | 7% | u | 9% | 46%
CN(Cc1ccccc1)C(=O)C1CCN(Cc2cccc3ccccc23)CC1 | 1.3µM* | x | x | x | x | x
N#Cc1c(-c2ccccc2)cc(C2CC2)nc1N | 7% | 3% | -1% | -11% | -11% | -4%
Cc1ccc(NC(=O)CSc2nc3ccccc3n2CCC#N)cc1C | -33% | x | x | x | x | x
CCn1cnc2c1c(=O)n(CC(=O)Nc1ccc3c(c1)OCO3)c(=O)n2Cc1ccccc1 | -27% | x | x | x | x | x
COc1ccccc1N1CCN(CCN2C(=O)C3CCCCN3C2=O)CC1 (centres undefined) | 13µM* | -6% | 8% | -3% | -3% | 8%
CCNC(=O)NC(=O)C(C)N(C)CC(=O)Nc1cccc2ccccc12 (centres undefined) | 9% | x | x | x | x | x
COc1ccc(N(C(=O)c2snc(C(N)=O)c2N)C(C(=O)NC2CCCC2)c2cccs2)cc1OC (centres undefined) | -1% | u | 3% | 50µM* | -14% | -16%
CN1CC=C2C(C#N)=C(N)C(C#N)(C#N)C(CCc3ccccc3)C2C1 (centres undefined) | x | u | 50µM* | u | u | 45µM*
COc1ccc(OC)c(/C=C2/Sc3ccccc3C2=O)c1 | -3% | 28µM* | 23% | -9% | 16% | 41%
O=C(O/N=C1\CCS(=O)(=O)c2sccc21)c1c(F)cccc1F | 0% | 1% | 6% | -13% | -1% | -2%
Cc1cccc(CC2CC(=O)N(CCc3ccc4c(c3)OCO4)C2=O)c1 (centres undefined) | 3% | -16% | 20% | -18% | 2% | 12%
Cc1ccccc1C(CC(=O)Nc1ccc(-c2ccno2)cc1)n1cccc1 (centres undefined) | -29% | x | x | x | x | x
O=C(c1ccc(N2CCN(C3CC(=O)N(Cc4cccs4)C3=O)CC2)cc1)c1cccnc1 (centres undefined) | 1% | -17% | 1% | -16% | -7% | 10%
C=CC(C)(CCC=C(C)C)OC(=O)CC (centres undefined) | 94%[176 µM] | x | x | x | x | x
O=C1NC(=S)S/C1=C\c1cc(Cl)ccc1Cl | 7.9µM* | -16% | -11% | u | -7% | 56µM*
CCn1cc(-c2cc(C(=O)O)c3ccccc3n2)cn1 | -6% | -12% | -5% | -14% | 4% | 9%
CC(C)(C)c1nc2cc(NC(=O)Cc3ccc([N+](=O)[O-])cc3)ccc2o1 | 44% | x | x | x | x | x
SMILES | ALOX12 inh | USP1 inh | EPAC2 agonist | EPAC1 antagonist | EPAC1 ag | EPAC2 antagonist
COCCCNC(=O)/C(C#N)=C/c1c(C)[nH]c2ccccc12 | 40µM* | x | x | x | x | x
CCc1nnc(NS(=O)(=O)c2ccc(NC(=S)NC(=O)/C=C/c3ccc(OC)cc3)cc2)s1 | -28% | -7% | 7% | -20% | 0% | -27%
CC1CCN(S(=O)(=O)NC(C)Cc2ccco2)CC1 (centres undefined) | -6% | x | x | x | x | x
CC(C)Oc1cccc(C(=O)NC(=S)Nc2cccc(NC(=O)c3ccccc3Cl)c2)c1 | 10µM* | -10% | -14% | -6% | -5% | -13%
CSc1nnc(-c2ccccc2NC(=O)c2ccc(C)c(S(=O)(=O)N3CCCC3)c2)o1 | -11% | x | x | x | x | x
O=C1COc2ccc(OCc3ccccc3)nc2CN1CCOc1ccccc1 | 11µM* | x | x | x | x | x
O=C(Cc1cccs1)OCC(=O)c1ccccc1 | 40µM* | x | x | x | x | x
O=C(Cc1ccc(N(Cc2cccc(F)c2)C(=O)c2ccco2)cc1)NCc1ccccc1 | 18% | x | x | x | x | x
CC(=O)Nc1cccc(OCCc2ccccc2)c1 | 41% | x | x | x | x | x
O=c1[nH]c2ccccc2nc1Cc1ccccc1 | u | -26% | 1% | -23% | 12% | 0%
Cc1ccc2occ(/C=N/NC(=O)c3ccc(Cl)cc3)c(=O)c2c1 | 0% | -6% | 0% | -10% | -11% | -27%
COc1ccc(/C=C2/SC(=S)N(c3ccc(S(=O)(=O)Nc4nccs4)cc3)C2=O)cc1 | 437% | u | -7% | 71µM* | 7% | 0%
CC1=CC(=O)C(Sc2ccc(C)cc2)=CC1=O | 1.1µM* | u | 19% | -4% | 9% | -2%
COC/C=C/C1=CC2=CC(=O)C(C)(OC(=O)c3cnc4ccccc4n3)C(=O)C2=CN1C(CO)CO (centres undefined) | 7.1µM* | -26% | 10% | -22% | 14% | 12%
COc1ccc(Cc2c(-c3ccc(C)cc3)nc3ccc(Cl)cn23)c(C)c1 | 40µM* | x | 4% | 1% | -4% | 7%
O=C(CCC(=O)N1CCN(c2ccccc2)CC1)N1CCOCC1 | 20% | x | x | x | x | x
O=C(NC(=S)NCc1ccco1)c1ccc(Br)cc1 | 16µM* | -6% | 19% | 2% | 15% | -2%
O=C1CC2(CCN(Cc3ccc(F)cc3)CC2)Oc2ccccc21 | 27%[176 µM] | x | x | x | x | x
S=c1[nH]c(-c2ccccc2)cn1/N=C/c1ccc(Br)cc1 | 40µM* | -18% | 7% | 2% | -9% | 11%
CN(C)CCN1CCN(C2CN(Cc3cn(Cc4cccc(C(F)(F)F)c4)nn3)S(=O)(=O)C2)CC1 (centres undefined) | u | x | 5% | 15% | -15% | 5%
O=C(Nc1ccc2oc(-c3ccc(Cl)cc3)nc2c1)c1ccccc1 | -59% | x | x | x | x | x
O=C(Nc1cccnc1)Nc1ccc(Br)cc1Cl | 16µM* | -9% | -2% | 3% | 7% | -15%
Cc1cc2oc(=O)cc(CN3CCCCCC3)c2cc1C(C)C | 18µM* | x | x | x | x | x
Cc1c(Cl)cnc(NC(=O)COC(=O)c2ccc([N+](=O)[O-])s2)c1Cl | u | 18µM* | -1% | u | 1% | 5%

High-throughput results from PubChem.
